PubChem BioAssay (Tox21)
Where “and” joins values, the source holds several entries; their conditions need not be identical. Equal values may be shown once. Inconclusive results are not listed. Some compounds were tested as several samples or in several runs, with calls that do not always agree. Calls of active or inactive are those of the source. Calls come from the whole dose curve; as a rule, active = well fitted inhibition curve with a large enough effect in the signal ratio in the repeat runs; inconclusive = weak or mixed curves, or effect the other way; inactive = flat fitted curve, though single readings scatter; the % refers to the signal ratio.

Test: qHTS assay for small molecule disruptors of the mitochondrial membrane potential (AID 720635)
Conditions: HepG2 mitochondrial membrane potential, Mito-MPS dye ratio; series mostly up to 83.2 µM; ratio activity, negative = MMP loss: at the top concentration
Text: U.S. Tox21 Program National Center for Advancing Translational Sciences [NCATS] NIH Chemical Genomics Center [NCGC] U.S. Environmental Protection Agency [EPA] National Institutes of Environmental Health Sciences [NIEHS] National Toxicology Program [NTP] U.S. Food and Drug Administration [FDA] Tox21 Assay Overview: Mitochondrial membrane potential (MMP), one of the parameters for mitochondrial function, is generated by mitochondrial electron transport chain that creates an electrochemical gradient by a series of redox reactions. This gradient drives the synthesis of ATP, a crucial molecule for various cellular processes. Measuring MMP in living cells is commonly used to assess the effect of chemicals on mitochondrial function. […] The dye accumulates in the mitochondria of healthy cells as aggregates, with red fluorescence. The mitochondrial potential collapses and the dye can no longer accumulate in the mitochondria and remains in the cytoplasm in monomers, with green fluorescence.
Tox21 Assay Protocol Summary: 2,000 HepG2 cells in 5 uL/well were dispensed into black, clear-bottom 1536-well plates using a Multidrop Combi (Thermo Scientific) dispenser. The assay plates were incubated overnight at 37C to allow cells to attach to the wells, followed by the transfer of 23 nL compound or DMSO vehicle by a pin tool (Kalypsys). The plates were incubated for 1 hr at 37C and 5% CO2, followed by the addition of 5 uL of 2X Mito-MPS dye (BD Biosciences) into each well using Flying Reagent Dispenser (Aurora Discovery) and then following 30 min incubation at 37C. Fluorescence intensity (490nm excitation and 535nm emission for monomers; and 540nm excitation and 590nm emissions for aggregates) was measured using an Envision plate reader.
% is set by controls: 0 for no effect and ±100 for the full control effect; potency is the fitted concentration of half-maximal effect.

Question: With `COC(=O)C(Cl)C(=O)OC` as the molecule, how does the “ratio activity, negative = MMP loss” value read?
Answer: 10.1% (inactive)

Question: Which “ratio activity, negative = MMP loss” value does the source give for `C[C@H]1CNCCc2ccc(Cl)cc21` here?
Answer: 9.91% (inactive)

Question: With `c1ccc(CN2CCNCC2)cc1` as the molecule, how does the “ratio activity, negative = MMP loss” value read?
Answer: 8.05% [at 258 µM] (inactive)

Question: Which “ratio activity, negative = MMP loss” value does the source give for `Clc1cc(Cl)c(Cl)c(Cl)c1` here?
Answer: 14.6% (inactive)

Question: Which Potency does the source give for `Cn1sc(Cl)cc1=O` here?
Answer: inactive

Question: Which “ratio activity, negative = MMP loss” value does the source give for `Clc1cccc(SC2CCNCC2)n1` here?
Answer: -9.17% (inactive)

Question: For `ClC=C(Cl)Cl`, which “ratio activity, negative = MMP loss” value is on record?
Answer: -1.75% (inactive)

Question: Which “ratio activity, negative = MMP loss” value does the source give for `CCC(Br)(CC)C(=O)NC(N)=O` here?
Answer: -7.89% (inactive)

Question: For `O=C(CCl)c1ccc(Cl)cc1Cl`, which Potency is on record?
Answer: inactive and 17.1 µM (active)

Question: Which “ratio activity, negative = MMP loss” value does the source give for `CCCCCCC#N` here?
Answer: 14.6% (inactive)

Question: With `ClCc1ccccc1` as the molecule, how does the “ratio activity, negative = MMP loss” value read?
Answer: 6.82% (inactive)

Question: For `NCC(CC(=O)O)c1ccc(Cl)cc1` (stereo not given), which “ratio activity, negative = MMP loss” value is on record?
Answer: 12.5% (inactive)

Question: For `Brc1ccc(Oc2ccccc2)cc1`, which “ratio activity, negative = MMP loss” value is on record?
Answer: -6.12% (inactive)

Question: Which “ratio activity, negative = MMP loss” value does the source give for `CC/C(=N\OC/C=C/Cl)C1=C(O)CC(C2CCOCC2)CC1=O` (stereo not given) here?
Answer: 23.9% (inactive)

Question: For `Oc1ccc(Cl)c(Cl)c1Cl`, which Potency is on record?
Answer: 4.49 µM (active)

Question: For `CCOP(=S)(OCC)SCn1nnc2ccccc2c1=O`, which Potency is on record?
Answer: 27.3 µM (active)

Question: Which Potency does the source give for `[CH3][Sn]([CH3])([Cl])[Cl]` here?
Answer: inactive

Question: With `CCCCNP(N)(N)=S` as the molecule, how does the “ratio activity, negative = MMP loss” value read?
Answer: -18.9% (inactive)

Question: Which Potency does the source give for `Nc1ccc(N=Nc2ccc(-c3ccc(N=Nc4c(S(=O)(=O)O)cc5cc(S(=O)(=O)O)c(N=Nc6ccccc6)c(O)c5c4N)cc3)cc2)c(N)c1` here?
Answer: 6.24 µM (active)

Question: Which Potency does the source give for `O=C(Nc1ccccc1)Nc1ccnc(Cl)c1` here?
Answer: 0.386 µM (active)

Question: For `Clc1cccc2ccccc12`, which “ratio activity, negative = MMP loss” value is on record?
Answer: -9.24% (inactive)

Question: For `CC(=O)[C@H]1CC[C@H]2[C@@H]3CC[C@H]4C[C@](C)(O)CC[C@]4(C)[C@H]3CC[C@]12C`, which “ratio activity, negative = MMP loss” value is on record?
Answer: -9.22% (inactive)

Question: Which Potency does the source give for `COc1ccc(-c2ccccc2)cc1NNC(=O)OC(C)C` here?
Answer: 56.8 µM (active)

Question: Which “ratio activity, negative = MMP loss” value does the source give for `Nc1nc(N)nc(N)n1` here?
Answer: 17.3% [at 95.3 µM] (inactive)

Question: Which “ratio activity, negative = MMP loss” value does the source give for `O=[N+]([O-])c1ccccc1CCl` here?
Answer: -22.9% [at 95.3 µM] (inactive)

Question: With `COC(C)(C)CCC[C@H](C)C/C=C/C(C)=C/C(=O)OC(C)C` as the molecule, how does the Potency read?
Answer: 30.6 µM (active)

Question: Which “ratio activity, negative = MMP loss” value does the source give for `C=CCC1([C@H](C)CCC)C(=O)NC(=O)NC1=O` here?
Answer: 15.7% (inactive)

Question: For `II`, which Potency is on record?
Answer: 19.3 µM (active)

Question: With `CN1C(=O)NC(=O)C(C)(C2=CCCCC2)C1=O` (stereo not given) as the molecule, how does the Potency read?
Answer: inactive

Question: With `O=C1NCN(c2ccccc2)C12CCN(CCCOc1ccc(F)cc1)CC2` as the molecule, how does the Potency read?
Answer: 3.35 µM (active)

Question: For `C[C@@H]1CC[C@H]2[C@@H](C)C(=O)O[C@@H]3O[C@@]4(C)CC[C@@H]1[C@]32OO4`, which “ratio activity, negative = MMP loss” value is on record?
Answer: -13.8% (inactive)

Question: For `Brc1ccccc1`, which “ratio activity, negative = MMP loss” value is on record?
Answer: -7.18% (inactive)

Question: For `COc1nn(C(=O)NS(=O)(=O)c2ccccc2OC(F)(F)F)c(=O)n1C`, which “ratio activity, negative = MMP loss” value is on record?
Answer: -6.96% (inactive)

Question: For `NS(=O)(=O)C(F)(F)C(F)(F)C(F)(F)C(F)(F)C(F)(F)C(F)(F)C(F)(F)C(F)(F)F`, which Potency is on record?
Answer: 1.93 µM (active)

Question: For `O=C1CN=C(c2ccccc2)c2cc(Cl)ccc2N1CC1CC1`, which Potency is on record?
Answer: 51 µM (active)

Question: With `CCCCCCCCCCOC(=O)c1ccccc1C(=O)OCCCCCCCCCC` as the molecule, how does the “ratio activity, negative = MMP loss” value read?
Answer: 18.3% (inactive)

Question: Which “ratio activity, negative = MMP loss” value does the source give for `NC(=O)C(Cl)(Cl)Cl` here?
Answer: 10.9% [at 95.3 µM] (inactive)

Question: Which Potency does the source give for `CCC(C)(NC(=O)c1cc(Cl)c(C)c(Cl)c1)C(=O)CCl` (stereo not given) here?
Answer: 17.3 µM (active)

Question: Which Potency does the source give for `O=C(NCc1cccnc1)Nc1ccc([N+](=O)[O-])cc1` here?
Answer: 24.3 µM (active)

Question: With `CO[C@@H]1[C@H](OC(=O)NC(=O)CCl)CC[C@]2(CO2)[C@H]1[C@@]1(C)O[C@@H]1CC=C(C)C` as the molecule, how does the “ratio activity, negative = MMP loss” value read?
Answer: 6.74% [at 39.1 µM] (inactive)
